Measured values from PubChem BioAssay AID1159580 (chemical genetic matrix, 2015).
Where “and” joins values, the source holds several entries; their conditions need not be identical. Equal entries are not always repeated. In all, about 5,500 compounds went through this assay and about 2,000 (36%) were called active. Inconclusive results (about 18%) are left out. Cut-off read from the data, not from the text of the source: active = normalized growth mostly below about 0.91 (no sharp cut-off); inconclusive = no clear call, values can overlap the other calls; inactive = mostly above about 0.92. This is one part of the list.

Assay: chemical genetic growth profiling, strain panel (AID 1159580);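 note: tested at 20 µM; growth read once vehicle control cultures reached saturation at 30 °C; 1 = growth at the plate median or of vehicle wells; lower values mean less growth of the strain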
Conditions: S. cerevisiae deletion strains, growth OD

Measured: normalized growth

C[C@]12CC[C@H](O)C[C@H]1CCC1C2CC[C@]2(C)[C@@H](C3=CC(=O)OC3)[C@@H](O)C[C@]12O (stereo partly drawn)
inactive: locus YBR021W, strain FUR4, stronger effect = lower value 1.02 | locus YBR229C, strain ROT2, stronger effect = lower value 1.02 | locus YCL029C, strain bik1, stronger effect = lower value 1.01 | locus YDL035C, strain GPR1, stronger effect = lower value 1.08 | locus YDL074C, strain BRE1, stronger effect = lower value 1.1 | locus YDL101C, strain DUN1, stronger effect = lower value 1.02 | locus YDL185W, strain tfp1, stronger effect = lower value 0.974 | locus YDL192W, strain arf1, stronger effect = lower value 1.02 | locus YDR101C, strain arx1, stronger effect = lower value 1 | locus YDR150W, strain NUM1, stronger effect = lower value 1.03 | locus YDR162C, strain NBP2, stronger effect = lower value 1.03 | locus YDR318W, strain mcm21, stronger effect = lower value 0.998 | locus YDR388W, stronger effect = lower value 0.984 | locus YDR502C, strain sam2, stronger effect = lower value 1.01 | locus YEL061C, strain CIN8, stronger effect = lower value 1.02 | locus YER110C, stronger effect = lower value 0.997 | locus YER155C, strain BEM2, stronger effect = lower value 1 | locus YER167W, strain BCK2, stronger effect = lower value 1.02 | locus YGL078C, strain dbp3, stronger effect = lower value 0.982 | locus YGL086W, strain mad1, stronger effect = lower value 1 | locus YGL248W, strain PDE1, stronger effect = lower value 1.05 | locus YGR078C, strain PAC10, stronger effect = lower value 1.03 | locus YGR135W, strain pre9, stronger effect = lower value 1 | locus YGR229C, strain SMI1, stronger effect = lower value 1.13 | locus YGR252W, strain gcn5, stronger effect = lower value 0.962 | locus YHR030C, strain SLT2, stronger effect = lower value 1 | locus YHR079C, strain IRE1 (second series), stronger effect = lower value 0.983 | locus YHR079C, strain IRE1, stronger effect = lower value 0.982 | locus YHR094C, strain hxt1, stronger effect = lower value 0.982 | locus YHR129C, strain ARP1, stronger effect = lower value 1.03 | locus YHR200W, strain rpn10, stronger effect = lower value 0.995 | locus YIL066C, strain RNR3, stronger effect = lower value 1.03 | locus YIL073C, strain SPO22, stronger effect = lower value 1.07 | locus YIL125W, strain kgd1, stronger effect = lower value 1.02 | locus YIR030C, strain dcg1, stronger effect = lower value 0.994 | locus YJL095W, strain BCK1, stronger effect = lower value 1.07 and 0.981 | locus YJL134W, strain LCB3, stronger effect = lower value 1.02 | locus YJL168C, strain set2, stronger effect = lower value 0.975 | locus YJL187C, strain SWE1 (second series), stronger effect = lower value 1.04 | locus YJR043C, strain POL32, stronger effect = lower value 1.06 | locus YJR066W, strain TOR1, stronger effect = lower value 0.968 | locus YKL009W, strain mrt4, stronger effect = lower value 1.01 | locus YKL068W, stronger effect = lower value 0.994 | locus YKL085W, strain MDH1 (second series), stronger effect = lower value 0.996 | locus YKL085W, strain MDH1, stronger effect = lower value 0.996 | locus YKL190W, strain CNB1, stronger effect = lower value 1.02 | locus YKR001C, strain vps1, stronger effect = lower value 1.03 | locus YLR039C, strain RIC1, stronger effect = lower value 1.15 | locus YLR058C, strain SHM2, stronger effect = lower value 1.04 | locus YLR102C, strain apc9, stronger effect = lower value 0.989 | locus YLR113W, strain HOG1, stronger effect = lower value 0.975 | locus YLR262C, strain YPT6, stronger effect = lower value 1.16 | locus YLR268W, strain sec22, stronger effect = lower value 1 | locus YLR330W, strain CHS5, stronger effect = lower value 1.02 | locus YLR342W, strain FKS1 (second series), stronger effect = lower value 1.05 | locus YLR371W, strain rom2, stronger effect = lower value 1 | locus YLR418C, strain cdc73, stronger effect = lower value 1.01 | locus YML016C, strain PPZ1, stronger effect = lower value 1.03 | locus YML032C, strain rad52, stronger effect = lower value 1 | locus YML124C, strain tub3, stronger effect = lower value 0.987 | locus YMR078C, strain ctf18, stronger effect = lower value 0.986 | locus YMR223W, strain ubp8, stronger effect = lower value 1 | locus YMR307W, strain GAS1, stronger effect = lower value 1.19 | locus YNL067W, strain RPL9B, stronger effect = lower value 1.01 | locus YNL153C, strain GIM3, stronger effect = lower value 1.04 | locus YNL183C, strain NPR1, stronger effect = lower value 0.93 | locus YNL233W, strain BNI4, stronger effect = lower value 1.06 | locus YNL250W, strain rad50, stronger effect = lower value 1.01 | locus YNL271C, strain bni1, stronger effect = lower value 0.999 | locus YNL298W, strain CLA4, stronger effect = lower value 0.994 | locus YNL307C, strain MCK1, stronger effect = lower value 0.98 | locus YNR052C, strain pop2, stronger effect = lower value 0.987 | locus YOL006C, strain TOP1, stronger effect = lower value 1.27 | locus YOL012C, strain htz1 1.03 | locus YOL147C, strain pex11, stronger effect = lower value 0.993 | locus YOR061W, strain CKA2, stronger effect = lower value 1.03 | locus YOR069W, strain VPS5, stronger effect = lower value 1.02 | locus YOR136W, strain idh2, stronger effect = lower value 0.991 | locus YOR144C, strain elg1, stronger effect = lower value 0.989 | locus YOR184W, strain ser1, stronger effect = lower value 1.05 | locus YOR231W, strain MKK1, stronger effect = lower value 0.982 | locus YOR316C, strain cot1, stronger effect = lower value 1 | locus YPL256C, strain CLN2, stronger effect = lower value 1.03 | locus YPR119W, strain clb2, stronger effect = lower value 0.982 | locus YPR141C, strain kar3, stronger effect = lower value 0.997 | locus YPR163C, strain tif3, stronger effect = lower value 0.997 | locus YPR167C, strain met16, stronger effect = lower value 0.99 | strain wtn01, stronger effect = lower value 1.02
